Whole data set: some 35,000 sequences, median “fluorescence intensity (a.u.)” near 10,000, cut for the highest 2% near 52,000. This is one part of a sample in which the highest values are shown more often than they occur.
The sequences below were run against T1, OsWOX13 (Oryza sativa, UniProt Q5QMM3 1-267) (assay: protein-binding microarray (RPBM); PBS, 2% BSA, 51.3 ng/ul salmon testes DNA, 50 uM zinc acetate, 200 nM TF, 25 C, 1 h; high values mean tight binding). Details: protein: recombinant; tags: N-terminal polyhistidine and DsRed monomer fusion (pET32a); label: CyDye5-dUTP incorporated in the synthesized complementary strand; 3' TTTTT single-stranded linker to array surface; dsDNA, one strand shown.
T1 sequence: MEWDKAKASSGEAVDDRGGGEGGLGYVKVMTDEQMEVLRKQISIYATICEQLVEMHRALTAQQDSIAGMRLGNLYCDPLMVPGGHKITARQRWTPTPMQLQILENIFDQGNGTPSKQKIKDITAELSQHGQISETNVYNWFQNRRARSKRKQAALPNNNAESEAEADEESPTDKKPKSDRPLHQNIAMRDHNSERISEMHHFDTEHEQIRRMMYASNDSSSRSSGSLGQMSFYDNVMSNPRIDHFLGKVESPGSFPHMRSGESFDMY
Procedure, shortened: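 An Axon 4000B scanner gave the binding signal as per-feature fluorescence intensity in arbitrary units. This followed washing of a custom Agilent array that had been incubated for 1 h at 25 °C with 200 nM protein in PBS, 2% BSA, salmon testes DNA and 50 µM zinc acetate. The proteins were transcription factors fused at the N-terminus to polyhistidine and DsRed, expressed in E. coli BL21-CodonPlus and purified on Ni–NTA.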

Sequence	binding signal
TCGTGATTAGAATCTTAATCTCTAGCCTGTCTTTGCTTGCCGGAGTCACCTAGTGCAG	56200 fluorescence intensity (a.u.)
CCCAGTCAATCTCCCCATCTCCTCGGCCTCGGCAATAGTACGGAGTCACCTAGTGCAG	7200 fluorescence intensity (a.u.)
GCTATAAAATTGACTATAATTGATTTGGAGCCGGTAGTTGCGGAGTCACCTAGTGCAG	63600 fluorescence intensity (a.u.)
GATAAATTGACAATATTACCAAAATTTTAGTAAGATTGGCCGGAGTCACCTAGTGCAG	64900 fluorescence intensity (a.u.)
CCTAATTGCGTCATGATTTGACAATGTAGTGCTACAGTAACGGAGTCACCTAGTGCAG	50800 fluorescence intensity (a.u.)
CCGGATTGCTGGATCATTTTCTTCTCGGCCCATTGGACTCCGGAGTCACCTAGTGCAG	3410 fluorescence intensity (a.u.)
TAACAAACTATTCCTAATTAATAGATAAACTGCCATGCCGCGGAGTCACCTAGTGCAG	8390 fluorescence intensity (a.u.)
AATTATTTAAATCAATGTAACTCAAAAGTTAATAAACGTGCGGAGTCACCTAGTGCAG	13100 fluorescence intensity (a.u.)
TATAAAATTATAGATAATATAACATGTTTGCATGATGTTTCGGAGTCACCTAGTGCAG	5670 fluorescence intensity (a.u.)
TTGTGACTTGACTTTGCCAATCTTAGTCTATTTTCTCGAGCGGAGTCACCTAGTGCAG	5270 fluorescence intensity (a.u.)
ATTACATTGACTAATAGATGATTTAGAGCTAATAGTGGGCCGGAGTCACCTAGTGCAG	25200 fluorescence intensity (a.u.)
CGCTTGATCTGGGGTGGGGTCGCGAGTGGTGGAGGAGGTGCGGAGTCACCTAGTGCAG	3600 fluorescence intensity (a.u.)
GCACAATCATGCTACTAATTACCCTTTTCAACCTATAAATCGGAGTCACCTAGTGCAG	11200 fluorescence intensity (a.u.)
TAGATGAGTTAAATATAATTATTTGTATGTTTTAATAAATCGGAGTCACCTAGTGCAG	3630 fluorescence intensity (a.u.)
AGATGGGAATCATTATCAATCTATCATCCTAAATATAAACCGGAGTCACCTAGTGCAG	4070 fluorescence intensity (a.u.)
GTGCAATTTAACTCCATAAATTACTTTCAGAAATGTGCAGCGGAGTCACCTAGTGCAG	11300 fluorescence intensity (a.u.)
CAAATAAACAGGGTTCAGTCAAACTCAAGTGAATGAATTGCGGAGTCACCTAGTGCAG	11500 fluorescence intensity (a.u.)
TGTTTAAGTTTGTCCTAATTACCTGTCACATTTTCCGTGCCGGAGTCACCTAGTGCAG	8460 fluorescence intensity (a.u.)
GCCTGATTAATTGATTAATTCTCCAGCTGCATCACATTGACGGAGTCACCTAGTGCAG	63700 fluorescence intensity (a.u.)
AAAGAGAACACATAATTGATTTGGAGCACCCAAATAATTTCGGAGTCACCTAGTGCAG	15200 fluorescence intensity (a.u.)
TGTCTGACTGACTGACTGGCTGCTGCTGCTGCTCATTCCTCGGAGTCACCTAGTGCAG	23800 fluorescence intensity (a.u.)

Sequence	binding signal
AAGCAAATCTCTAGATAGATAGATAGATGGATGGATGGATCGGAGTCACCTAGTGCAG	10800 fluorescence intensity (a.u.)
CGCTTAATGACTTCACTTTGTCCTCGGATGATTTGCGTCCCGGAGTCACCTAGTGCAG	11700 fluorescence intensity (a.u.)
TCATATGATTAGGATATATCACATCTCATTATATTATATGCGGAGTCACCTAGTGCAG	17800 fluorescence intensity (a.u.)
ACATATCTTAAGATTGATGAAGTCACCACGAACGCCTCGCCGGAGTCACCTAGTGCAG	11700 fluorescence intensity (a.u.)
AATATATTGACATTGATATCTTATAAAGAGCCTATAGATACGGAGTCACCTAGTGCAG	5820 fluorescence intensity (a.u.)
AAGCTATTAGATTGGCTATAGATGAATTGAAGTTAGTAGTCGGAGTCACCTAGTGCAG	26100 fluorescence intensity (a.u.)
GTAGATATTGATGATTTATATAACTTTGTTGTTGATGACTCGGAGTCACCTAGTGCAG	14500 fluorescence intensity (a.u.)
CAAAGATTTCACTGTTTAATCTAATCTTGTGGATTTTATGCGGAGTCACCTAGTGCAG	3590 fluorescence intensity (a.u.)
TTGTATGAATGAGCTATTAGATTGGCTATAGATGAATTGGCGGAGTCACCTAGTGCAG	8950 fluorescence intensity (a.u.)
CATAGGATCAATTTAATATATTGACATGCCATTAGGCCATCGGAGTCACCTAGTGCAG	10600 fluorescence intensity (a.u.)
AGTACTGTAGATAATAAAGTAAGTCACGAATAAAATAAATCGGAGTCACCTAGTGCAG	50900 fluorescence intensity (a.u.)
TTCGGATTGATTGTTGAGACAAATCTCGTAGAACACGGAACGGAGTCACCTAGTGCAG	62900 fluorescence intensity (a.u.)
GATTAATTTACTAGACGAATCTTTTAAGCCTAATTACTCCCGGAGTCACCTAGTGCAG	36100 fluorescence intensity (a.u.)
ATTGATGATTTAATGAAACTAATTTGATATTGTAGATGTTCGGAGTCACCTAGTGCAG	48300 fluorescence intensity (a.u.)
AATTGATGATGAAATAATGAATGATATTTGACAAGGAGCTCGGAGTCACCTAGTGCAG	17300 fluorescence intensity (a.u.)
GTGATTACATTGATAATAATTGATTGAATCAGTTTGTTCTCGGAGTCACCTAGTGCAG	62600 fluorescence intensity (a.u.)
TGGAATGATGGATAAAGTCCAAGTTTGACCTGAGTCAAAGCGGAGTCACCTAGTGCAG	6270 fluorescence intensity (a.u.)
TTGCTGATTGAAGCTGATACTGTCGTGAAATGAACCATGTCGGAGTCACCTAGTGCAG	38200 fluorescence intensity (a.u.)
AATTACTGTCATGATTTGAATTTGCAATCATTTCCTGTACCGGAGTCACCTAGTGCAG	18800 fluorescence intensity (a.u.)
TAGTTATATTTGATTATCTTGCGAACCTATATATAATATGCGGAGTCACCTAGTGCAG	5250 fluorescence intensity (a.u.)
GAACTAATTGATACATTAGCCACTTGATGAGCTCCTCTCCCGGAGTCACCTAGTGCAG	58600 fluorescence intensity (a.u.)

From paper PMC7819943, “Rice protein-binding microarrays: a tool to detect cis-acting elements near promoter regions in rice”
